This passage reports activity, negative = inhibition and AC50 results from PubChem BioAssay AID1851 (National Center for Advancing Translational Sciences (NCATS), 2009).

Screen size: about 16,000 compounds; about 5,800 (36%) were called active. Inconclusive results (about 23%) are left out. Calls come from the whole dose curve; as a rule, active = well fitted curve in the direction sought with a large enough effect; inconclusive = small, poorly fitted or top-dose-only effect, or effect the other way; inactive = no such curve, though single readings can be large or run the other way. Some of the results follow.

As a reminder, the AC50 is the concentration at which the activity in the assay is half-maximal.
% is set by controls: 0 for no effect and ±100 for the full control effect.

Cytochrome P450 2C19 (Homo sapiens), sequence (P33261 whole entry, looked up): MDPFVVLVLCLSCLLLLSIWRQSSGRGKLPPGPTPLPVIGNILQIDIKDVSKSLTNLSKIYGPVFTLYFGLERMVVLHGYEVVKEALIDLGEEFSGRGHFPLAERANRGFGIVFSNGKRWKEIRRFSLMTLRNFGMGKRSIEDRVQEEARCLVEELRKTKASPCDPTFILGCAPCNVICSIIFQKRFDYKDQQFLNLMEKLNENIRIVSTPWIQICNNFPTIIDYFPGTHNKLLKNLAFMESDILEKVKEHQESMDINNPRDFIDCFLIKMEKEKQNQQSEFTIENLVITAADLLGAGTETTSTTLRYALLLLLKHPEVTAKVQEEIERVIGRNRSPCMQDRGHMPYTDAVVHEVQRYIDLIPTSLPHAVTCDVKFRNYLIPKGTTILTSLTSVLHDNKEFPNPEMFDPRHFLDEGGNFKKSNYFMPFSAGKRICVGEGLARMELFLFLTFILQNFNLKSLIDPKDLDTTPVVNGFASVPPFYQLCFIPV

This assay has as its target Cytochrome P450 2C19 (Homo sapiens) (UniProt P33261). Kind of assay: Cytochrome panel assay with activity outcomes. Particulars: recombinant CYP, pro-luciferin dealkylation, luminescence, p450-cyp2c19; series mostly up to 57.1 µM.
Turning to `Nc1ccc(S(=O)(=O)NCCS(=O)(=O)O)cc1`, the activity, negative = inhibition is 22.1% [at 11.4 µM] (inactive).

Turning to `Cc1ccc(C(=O)C2=C(O)C(=O)N(CCCn3ccnc3)C2c2ccc(OC(C)C)cc2)o1` (centres undefined), the half-maximal activity concentration (AC50) was 14.1 µM (active).

For the compound `COc1ccc([C@@H]2Sc3ccccc3N(CCN(C)C)C(=O)[C@@H]2OC(C)=O)cc1`, the AC50 entry was “inactive”.

With `OCCN1CCN(CCOc2cccc(Cl)c2)CC1`, the AC50 result was “inactive”. Regarding `N#[N+]c1ccc(Nc2ccccc2)cc1`, the activity, negative = inhibition is 23.3% [at 11.4 µM] (inactive). In the case of `O=C(Nc1ccc(Cl)cc1Cl)c1cccc(N2C(=O)C=CC2=O)c1`, the concentration at half-maximal activity (AC50) was 3.98 µM (active). As to `O=S(=O)(c1ccccc1)N1CCC2(CC1)CN(Cc1nccs1)C2`, the AC50 result was “inactive”.

For the compound `CCN1C(=O)[C@H]2[C@H]3[C@H](O)[C@H](O)C/C(=N/O[C@@H]4O[C@H](COC(C)=O)[C@@H](OC(C)=O)[C@H](OC(C)=O)[C@H]4OC(C)=O)[C@@H]3CC[C@@H]2C1=O`, the activity, negative = inhibition is 34.2% [at 11.4 µM] (inactive).

Take `O=c1cnc2cnc(N3CCOCC3)nc2n1CCc1ccccc1`: the AC50 is 0.1 µM (active). On the same count and under the same terms, next, `N#Cc1cccc(-c2nc3cnc(Nc4ccccc4)nc3n(C[C@H]3CCCO3)c2=O)c1`: “inactive”; `COc1ccc(-c2cc(C(F)(F)F)nc(NC3CCCC3)n2)cc1OC`: 22.4 µM (active). In the case of `Clc1ccc(Cl)c(Nc2ccnc(SCc3ccccc3)n2)c1`, the AC50 is 5.01 µM (active). `C=CCSc1nc2ccccc2n1C(=O)/C=C/c1cc(OC)c(OC)c(OC)c1`: the AC50 was 2.24 µM (active). Take `COc1ccccc1N1CCN(C[C@@H](C(=O)NC(C)(C)C)c2ccccc2)CC1`: the AC50 entry was “inactive”.

Take `Cc1nn(-c2ccccc2)c(Cl)c1C(=O)Nc1c(C)n(C)n(-c2ccccc2)c1=O`: the AC50 result is “inactive”.

Regarding `C[C@H](C[C@H](N)C(=O)O)C(=O)O`, the AC50 result is “inactive”. Take `c1ccc2c(c1)C(=Nc1ccc(N=C3c4ccccc4-c4ccccc43)cc1)c1ccccc1-2`: the activity, negative = inhibition was -36.8% [at 11.4 µM] (inactive). Turning to `NC(=O)c1nnn(Cc2cc(Cl)c(C(=O)c3ccc(Cl)cc3)c(Cl)c2)c1N`, the activity, negative = inhibition was -30.1% [at 11.4 µM] (inactive). On the same count and under the same terms, next, `O=C(O)[C@H](Cc1ccc(O)c([N+](=O)[O-])c1)N1C(=O)c2ccccc2C1=O`: 26.2% [at 11.4 µM] (inactive). `Cc1noc(C)c1-c1ccc2ncnc(NC3CCNCC3)c2c1`: the AC50 was 15.8 µM (active).

`CC1=NN(c2ccc(C)cc2C)C(=O)C1C(c1ccccc1)C1C(=O)N(c2ccc(C)cc2C)N=C1C` (centres undefined): the AC50 was 4.47 µM (active). `CN(C)CN1CSC(=S)N(CN(C)C)C1`: the AC50 was 3.16 µM (active). The same measure, in the same setting: with `CCCN1C(=O)C2(/C(=C(\O)c3ccc4c(c3)OCCO4)C(=O)C(=O)N2CCCOC)c2ccccc21` (centres undefined) the entry was “inactive”; with `CC(=O)N1CCC2(CCN(Cc3ccccc3)CC2)CC1`, “inactive”; with `Cc1ccc(/C=C2\OC(=O)c3ccccc32)cc1`, 8.91 µM (active).
